# Source: PubChem BioAssay (EPA / NIEHS)
# Results filed as inconclusive are left out. Activity calls are given as the source filed them. Rule for the calls: active = hit-call score of the fitted dose curve at least 0.9, where 1 is the maximum; inconclusive = response in the unintended direction; inactive = score below 0.9.
# Legend:
# [1] = biological target: rat Opioid Receptor, Non-selective Sodium (Na+) Binding, Oprm1 (gene 25601) (UniProt P33535); assay: NVS_GPCR_rOpiate_NonSelectiveNa: NovaScreen (NVS) G Protein-Coupled Receptor Assay for rat Opioid Receptor, Non-selective Sodium (Na+) Binding (AID 2283311)
# Method: (§1) NVS_GPCR_rOpiate_NonSelectiveNa is a biochemical, single-readout assay that uses extracted gene-proteins from Rat forebrain membranes in a tissue-based cell-free assay. Measurements were taken 1.5 hours after chemical dosing in a 48-well plate.NVS_GPCR_rOpiate_NonSelectiveNa is one of one assay component(s) measured or calculated from the NVS_GPCR_rOpiate_NonSelectiveNa assay. It is designed to make measurements of radioligand binding, a form of binding reporter, as detected with scintillation counting signals by Filter-based radiodetection technology.Data from the assay component NVS_GPCR_rOpiate_NonSelectiveNa was analyzed into 1 assay endpoint. This assay endpoint, NVS_GPCR_rOpiate_NonSelectiveNa, was analyzed in the positive analysis fitting direction relative to DMSO as the negative control and baseline of activity. Using a type of binding reporter, loss-of-signal activity can be used to understand changes in the binding as they relate to the gene Oprm1. Furthermore, this assay endpoint can be referred to as a primary readout, because the performed assay has only produced 1 assay endpoint. To generalize the intended target to other relatable targets, this assay endpoint is annotated to the gpcr intended target family, where the subfamily is rhodopsin-like receptor.
# Binding assays used specific radioligands (tritiated, iodinated) with non-radioactive competitive displacement ligands in agonist or antagonist protocols (as indicated) and various reference compounds and inhibitors to titrate specific binding to receptors and transporters. Most enzyme assays (CYPs, kinases, phosphatases, proteases, HDACs) used recombinant protein and specific substrates (fluorescence mostly, some colorimetric and radioactive) and inhibitors, followed by a biochemical separation of substrate and product. All assays for the biochemical HTS were initially run in duplicate at a single concentration (10 uM for CYP450 assays and 25 uM for all others). Assay-chemical combinations meeting a pre-defined threshold (e.g., 30% inhibition and other criteria defined below) were then run in singleton concentration-response format with maximum concentration of 20 uM for CYPs and 50 uM for all others. Each assay was run with positive and negative controls, and concurrent controls on every plate. The follow-up (secondary) screen tested active chemical-pairs in concentration series, as well as a few additional assays not tested in the primary screen, some selected negative inactives, and several cases re-run in the concentration series for confirmatory purposes.
# [2] = biological target: rat Histamine Receptor (H3), Hrh3 (gene 85268) (UniProt Q9QYN8); assay: NVS_GPCR_rH3: NovaScreen (NVS) G Protein-Coupled Receptor Assay for rat Histamine Receptor (H3) (AID 2283303)
# Method in brief: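 Filter-binding radioligand competition on rat forebrain membranes, 1 h incubation; compounds screened at 25 µM in duplicate and followed in concentration series to 50 µM, loss of bound signal vs DMSO.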
# Adra2b (gene 24174) = Adra2b (gene 24174) (UniProt P19328); assay: NVS_GPCR_rmAdra2B: NovaScreen (NVS) G Protein-Coupled Receptor Assay for hybird cells Adrenergic, Alpha 2B Receptor (Adra2B) (AID 2283306)
# Method in brief: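 Compounds screened first at 25 uM in duplicate, with actives followed up in concentration-response; specific radioligand displacement from hybrid neuroglioma/blastoma cell membrane preparations measured by filter scintillation counting after 1 h, normalized to DMSO.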
# [3] = biological target: rat Neurokinin-1 Receptor (NK1), Tacr1 (gene 24807) (UniProt P14600); assay: NVS_GPCR_rNK1: NovaScreen (NVS) G Protein-Coupled Receptor Assay for rat Neurokinin-1 Receptor (NK1) (AID 2283309)
# Method in brief: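 Competitive radioligand binding to NK1 in rat submaxillary membranes, 1 h incubation, filtration and scintillation read-out. Compounds first screened at 25 uM in duplicate, then concentration-response for actives; signal loss relative to DMSO.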
# [4] = biological target: rat Glutamate Metabotropic Receptor 5 (MGluR5), Grm5 (gene 24418) (UniProt P31424); assay: NVS_GPCR_rmMGluR5: NovaScreen (NVS) G Protein-Coupled Receptor Assay for rat Glutamate Metabotropic Receptor 5 (MGluR5) (AID 2283307)
# Method in brief: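 Compounds first screened in duplicate at 25 uM, then in concentration series up to 50 uM if over threshold. Radioligand displacement on rat whole-brain membranes, filtration and scintillation counting after 1.5 h; binding loss relative to DMSO.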
# [5] = biological target: rat Neurokinin-3 Receptor (NK3), Tacr3 (gene 24808) (UniProt P16177); assay: NVS_GPCR_rNK3: NovaScreen (NVS) G Protein-Coupled Receptor Assay for rat Neurokinin-3 Receptor (NK3) (AID 2283310)
# Method in brief: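 Filter-based radioligand displacement on rat cortex membrane preparations, read by scintillation 2 h post-dose. Chemicals first tested in duplicate at 25 uM; actives followed up in concentration series with a 50 uM maximum.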
# [6] = biological target: rat Neonicotinoid receptor (NNR), Chrna7 (gene 25302) (UniProt Q05941); assay: NVS_LGIC_rNNR_BungSens: NovaScreen (NVS) Ligand-Gated Ion Channel Assay for rat Neonicotinoid receptor (NNR) (AID 2283315)
# Method in brief: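 Rat cortical membrane preparation incubated 2.5 h with tritiated or iodinated radioligand and test chemical. Bound radioactivity was filtered and counted by scintillation, and displacement was analysed against DMSO.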
# [7] = biological target: Metabotropic glutamate receptor 1 (Rattus norvegicus) (UniProt P23385); assay: NVS_GPCR_rmMGluR1: NovaScreen (NVS) G Protein-Coupled Receptor Assay for rat Glutamate Metabotropic Receptor 1 (MGluR1) (AID 2283305)
# Method in brief: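 Binding to native receptor from rat cerebellum extract, measured as displacement of a radioligand (scintillation counting, filter separation) after 1 hour. Compounds tested at 25 uM in duplicate, then titrated to a 50 uM maximum.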
# [8] = biological target: rat Somatostatin Receptor (SST), Sstr1 (gene 25033) (UniProt P28646); assay: NVS_GPCR_rSST: NovaScreen (NVS) G Protein-Coupled Receptor Assay for rat Somatostatin Receptor (SST) (AID 2283314)
# Method: as §1, with “NVS_GPCR_rSST” for “NVS_GPCR_rOpiate_NonSelectiveNa”, “1 hour” for “1.5 hours”, “96-well plate.NVS_GPCR_rSST” for “48-well plate.NVS_GPCR_rOpiate_NonSelectiveNa”, “NVS_GPCR_rSST,” for “NVS_GPCR_rOpiate_NonSelectiveNa,”, “Sstr1.” for “Oprm1.”
# Binding assays used specific radioligands (tritiated, iodinated) with non-radioactive competitive displacement ligands in agonist or antagonist protocols (as indicated) and various reference compounds and inhibitors to titrate specific binding to receptors and transporters. Most enzyme assays (CYPs, kinases, phosphatases, proteases, HDACs) used recombinant protein and specific substrates (fluorescence mostly, some colorimetric and radioactive) and inhibitors, followed by a biochemical separation of substrate and product. All assays for the biochemical HTS were initially run in duplicate at a single concentration (10 uM for CYP450 assays and 25 uM for all others). […]
# [9] = biological target: rat Gamma-Aminobutyric Acid Type B Receptor (GABBR), Gabbr1 (gene 81657) (UniProt Q9Z0U4); assay: NVS_GPCR_rGABBR: NovaScreen (NVS) G Protein-Coupled Receptor Assay for rat Gamma-Aminobutyric Acid Type B Receptor (GABBR) (AID 2283301)
# Method in brief: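 Rat cortical membrane preparation, competitive radioligand binding for 1 h with filtration and scintillation readout. Actives from duplicate single-point 25 uM screening proceeded to concentration series with 50 uM top concentration.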
# Sequence of rat Gamma-Aminobutyric Acid Type B Receptor (GABBR), Gabbr1 (gene 81657) (Q9Z0U4 whole entry, looked up): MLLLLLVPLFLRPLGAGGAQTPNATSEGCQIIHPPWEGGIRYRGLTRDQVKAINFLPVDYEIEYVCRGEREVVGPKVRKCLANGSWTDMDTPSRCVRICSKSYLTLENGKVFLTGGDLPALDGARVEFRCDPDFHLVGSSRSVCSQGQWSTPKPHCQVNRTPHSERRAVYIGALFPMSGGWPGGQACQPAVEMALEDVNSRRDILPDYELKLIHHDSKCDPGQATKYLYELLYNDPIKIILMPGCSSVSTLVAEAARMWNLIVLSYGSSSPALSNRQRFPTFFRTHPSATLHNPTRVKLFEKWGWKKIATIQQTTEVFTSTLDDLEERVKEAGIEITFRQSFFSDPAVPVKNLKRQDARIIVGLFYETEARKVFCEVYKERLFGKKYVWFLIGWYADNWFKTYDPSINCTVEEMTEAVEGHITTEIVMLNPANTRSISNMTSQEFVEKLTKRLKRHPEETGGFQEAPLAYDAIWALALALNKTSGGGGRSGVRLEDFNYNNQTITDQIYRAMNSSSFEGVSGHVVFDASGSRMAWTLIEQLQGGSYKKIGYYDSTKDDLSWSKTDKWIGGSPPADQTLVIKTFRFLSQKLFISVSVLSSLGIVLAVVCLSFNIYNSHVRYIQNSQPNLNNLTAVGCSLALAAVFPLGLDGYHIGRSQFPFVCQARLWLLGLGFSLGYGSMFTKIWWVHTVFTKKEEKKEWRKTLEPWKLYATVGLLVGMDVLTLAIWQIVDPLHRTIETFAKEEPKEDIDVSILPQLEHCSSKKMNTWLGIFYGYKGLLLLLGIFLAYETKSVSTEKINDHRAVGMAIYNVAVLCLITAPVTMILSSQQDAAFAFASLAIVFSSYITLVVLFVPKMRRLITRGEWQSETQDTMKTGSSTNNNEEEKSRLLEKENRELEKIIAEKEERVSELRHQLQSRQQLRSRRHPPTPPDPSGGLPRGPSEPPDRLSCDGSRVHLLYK
# Sequence of rat Neurokinin-1 Receptor (NK1), Tacr1 (gene 24807) (P14600 whole entry, looked up): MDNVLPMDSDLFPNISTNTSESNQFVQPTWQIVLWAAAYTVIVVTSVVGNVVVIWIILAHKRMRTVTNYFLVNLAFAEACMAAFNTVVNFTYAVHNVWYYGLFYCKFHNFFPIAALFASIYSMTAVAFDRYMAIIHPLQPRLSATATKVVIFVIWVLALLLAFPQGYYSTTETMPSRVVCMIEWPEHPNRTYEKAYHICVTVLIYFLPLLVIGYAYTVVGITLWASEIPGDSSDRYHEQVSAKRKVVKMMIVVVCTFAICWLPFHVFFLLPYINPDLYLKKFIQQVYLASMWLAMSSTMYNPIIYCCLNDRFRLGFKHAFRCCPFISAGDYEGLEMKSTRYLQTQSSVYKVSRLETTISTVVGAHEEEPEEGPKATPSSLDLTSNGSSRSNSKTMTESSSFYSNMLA
# Sequence of rat Neonicotinoid receptor (NNR), Chrna7 (gene 25302) (Q05941 whole entry, looked up): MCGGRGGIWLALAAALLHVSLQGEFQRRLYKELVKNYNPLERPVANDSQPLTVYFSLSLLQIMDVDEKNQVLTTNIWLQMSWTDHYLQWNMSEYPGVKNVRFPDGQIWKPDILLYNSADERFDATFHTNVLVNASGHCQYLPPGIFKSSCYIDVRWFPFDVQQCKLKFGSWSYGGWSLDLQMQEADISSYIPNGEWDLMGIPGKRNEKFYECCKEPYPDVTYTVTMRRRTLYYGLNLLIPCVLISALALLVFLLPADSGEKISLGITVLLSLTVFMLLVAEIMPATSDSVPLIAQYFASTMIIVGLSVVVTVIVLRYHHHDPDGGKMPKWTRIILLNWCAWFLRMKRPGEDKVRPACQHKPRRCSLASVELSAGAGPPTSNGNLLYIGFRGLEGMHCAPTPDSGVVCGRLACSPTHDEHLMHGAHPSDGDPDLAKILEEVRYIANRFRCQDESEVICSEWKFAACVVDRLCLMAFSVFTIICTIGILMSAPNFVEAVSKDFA
# Sequence of Adra2b (gene 24174) (P19328 whole entry, looked up): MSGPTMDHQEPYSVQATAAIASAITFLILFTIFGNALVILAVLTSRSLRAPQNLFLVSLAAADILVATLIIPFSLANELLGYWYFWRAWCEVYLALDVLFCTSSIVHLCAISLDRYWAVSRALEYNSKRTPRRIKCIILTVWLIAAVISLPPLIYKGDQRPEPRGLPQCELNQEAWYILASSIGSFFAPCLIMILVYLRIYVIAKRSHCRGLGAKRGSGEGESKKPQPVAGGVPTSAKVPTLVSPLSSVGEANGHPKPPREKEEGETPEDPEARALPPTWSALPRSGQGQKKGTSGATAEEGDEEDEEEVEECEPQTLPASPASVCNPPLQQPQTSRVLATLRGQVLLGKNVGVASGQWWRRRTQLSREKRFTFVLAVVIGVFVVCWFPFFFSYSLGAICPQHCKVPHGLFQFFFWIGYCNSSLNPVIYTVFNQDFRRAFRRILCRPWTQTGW
# Sequence of rat Neurokinin-3 Receptor (NK3), Tacr3 (gene 24808) (P16177 whole entry, looked up): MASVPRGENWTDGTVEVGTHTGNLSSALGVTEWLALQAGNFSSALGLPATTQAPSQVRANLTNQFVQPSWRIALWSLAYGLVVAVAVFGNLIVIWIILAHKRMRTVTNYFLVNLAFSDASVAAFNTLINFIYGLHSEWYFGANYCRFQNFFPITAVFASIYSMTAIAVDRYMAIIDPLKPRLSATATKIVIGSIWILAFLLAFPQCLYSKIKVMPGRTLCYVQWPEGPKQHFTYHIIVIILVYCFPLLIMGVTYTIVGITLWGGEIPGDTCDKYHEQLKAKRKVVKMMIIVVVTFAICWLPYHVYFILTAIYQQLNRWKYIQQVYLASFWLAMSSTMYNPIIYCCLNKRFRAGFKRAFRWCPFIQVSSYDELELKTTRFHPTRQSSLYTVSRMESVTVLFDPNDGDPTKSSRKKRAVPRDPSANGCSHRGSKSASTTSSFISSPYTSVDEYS
# Sequence of rat Somatostatin Receptor (SST), Sstr1 (gene 25033) (P28646 whole entry, looked up): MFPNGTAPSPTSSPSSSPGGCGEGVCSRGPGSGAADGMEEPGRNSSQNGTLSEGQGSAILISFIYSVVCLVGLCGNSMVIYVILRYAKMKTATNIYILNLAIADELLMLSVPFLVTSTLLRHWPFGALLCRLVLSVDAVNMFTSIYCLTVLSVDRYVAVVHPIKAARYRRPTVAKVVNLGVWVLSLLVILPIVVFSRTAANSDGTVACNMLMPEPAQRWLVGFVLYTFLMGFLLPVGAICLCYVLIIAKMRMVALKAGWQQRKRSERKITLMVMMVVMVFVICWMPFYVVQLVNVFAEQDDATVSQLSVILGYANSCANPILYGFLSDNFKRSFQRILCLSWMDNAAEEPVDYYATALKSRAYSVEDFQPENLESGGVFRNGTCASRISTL
# Sequence of rat Glutamate Metabotropic Receptor 5 (MGluR5), Grm5 (gene 24418) (P31424 whole entry, looked up): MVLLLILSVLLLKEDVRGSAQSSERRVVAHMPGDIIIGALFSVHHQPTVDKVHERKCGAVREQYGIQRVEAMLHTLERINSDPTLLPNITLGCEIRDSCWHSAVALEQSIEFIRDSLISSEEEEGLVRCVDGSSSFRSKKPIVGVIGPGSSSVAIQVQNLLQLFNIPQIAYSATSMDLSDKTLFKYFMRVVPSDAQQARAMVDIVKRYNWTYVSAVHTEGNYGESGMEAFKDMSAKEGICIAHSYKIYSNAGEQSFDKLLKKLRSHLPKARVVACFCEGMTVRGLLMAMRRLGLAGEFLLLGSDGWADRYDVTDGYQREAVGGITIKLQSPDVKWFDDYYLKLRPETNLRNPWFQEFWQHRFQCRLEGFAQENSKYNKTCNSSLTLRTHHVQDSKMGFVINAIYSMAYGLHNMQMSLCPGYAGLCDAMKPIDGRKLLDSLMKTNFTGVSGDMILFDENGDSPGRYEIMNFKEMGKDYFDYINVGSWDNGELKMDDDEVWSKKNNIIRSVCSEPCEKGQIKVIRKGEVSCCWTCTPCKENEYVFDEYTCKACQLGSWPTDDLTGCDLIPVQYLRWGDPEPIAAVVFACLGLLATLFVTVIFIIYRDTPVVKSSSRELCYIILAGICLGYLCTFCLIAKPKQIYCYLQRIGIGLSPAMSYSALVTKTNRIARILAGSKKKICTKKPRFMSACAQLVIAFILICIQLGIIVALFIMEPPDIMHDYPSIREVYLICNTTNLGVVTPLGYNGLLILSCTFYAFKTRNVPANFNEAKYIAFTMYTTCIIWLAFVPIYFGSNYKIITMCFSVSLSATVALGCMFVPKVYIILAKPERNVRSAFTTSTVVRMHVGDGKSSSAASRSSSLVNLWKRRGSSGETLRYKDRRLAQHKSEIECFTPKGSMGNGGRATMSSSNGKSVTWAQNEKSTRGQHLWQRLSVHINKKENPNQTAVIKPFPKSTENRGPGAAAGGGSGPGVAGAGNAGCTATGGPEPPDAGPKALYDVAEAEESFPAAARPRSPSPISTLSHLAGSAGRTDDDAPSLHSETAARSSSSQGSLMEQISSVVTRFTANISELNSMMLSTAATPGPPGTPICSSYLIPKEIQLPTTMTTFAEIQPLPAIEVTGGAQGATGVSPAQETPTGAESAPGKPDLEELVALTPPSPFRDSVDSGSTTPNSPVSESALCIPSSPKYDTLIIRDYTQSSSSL
# Sequence of rat Opioid Receptor, Non-selective Sodium (Na+) Binding, Oprm1 (gene 25601) (P33535 whole entry, looked up): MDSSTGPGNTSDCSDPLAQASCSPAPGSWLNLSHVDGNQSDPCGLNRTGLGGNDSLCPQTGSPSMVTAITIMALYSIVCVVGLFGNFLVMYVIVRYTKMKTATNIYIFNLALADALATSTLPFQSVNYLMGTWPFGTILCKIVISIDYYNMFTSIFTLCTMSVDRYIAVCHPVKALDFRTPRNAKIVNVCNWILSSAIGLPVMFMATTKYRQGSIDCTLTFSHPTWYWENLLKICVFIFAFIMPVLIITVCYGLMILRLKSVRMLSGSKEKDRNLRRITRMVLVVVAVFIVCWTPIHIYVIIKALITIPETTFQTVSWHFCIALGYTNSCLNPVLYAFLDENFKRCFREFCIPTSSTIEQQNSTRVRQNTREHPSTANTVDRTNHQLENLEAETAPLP
smiles,measurement,setting,value
CC[C@H](C)[C@@H](C(=O)O)n1sc2ccccc2c1=O,AC50,[1],3.52 µM (active)
CCCCCCCC(=O)O,outcome,[2],inactive
same,outcome,Adra2b (gene 24174),inactive
same,outcome,[1],inactive
O=C(O)Cc1cc(I)c(Oc2cc(I)c(O)c(I)c2)c(I)c1,outcome,[3],inactive
same,outcome,[1],inactive
CC#C[C@]1(O)CC[C@H]2[C@@H]3CCC4=CC(=O)CCC4=C3[C@@H](c3ccc(N(C)C)cc3)C[C@@]21C,AC50,Adra2b (gene 24174),6.9 µM (active)
same,outcome,[4],inactive
same,outcome,[3],inactive
same,outcome,[5],inactive
same,AC50,[1],2.59 µM (active)
same,outcome,[6],inactive
CCCCCCCCCCCCc1ccccc1S(=O)(=O)O,AC50,[7],8.71 µM (active)
same,AC50,Adra2b (gene 24174),25 µM (active)
O=C(O)c1ccccc1C(c1ccc(O)cc1)c1ccc(O)cc1,outcome,[3],inactive
CC[C@H](c1ccc(O)cc1)[C@@H](CC)c1ccc(O)cc1,outcome,[5],inactive
same,AC50,[1],1.77 µM (active)
same,outcome,[6],inactive
CC(=O)NC1(c2cccc(F)c2)CCN(CC[C@@]2(c3ccc(Cl)c(Cl)c3)CN(c3ccccc3)C(=O)CO2)CC1,AC50,Adra2b (gene 24174),11 µM (active)
same,AC50,[3],14.5 µM (active)
same,AC50,[5],0.713 µM (active)
same,AC50,[1],10.5 µM (active)
same,AC50,[8],9.18 µM (active)
CCN(CC)CCNc1ccc(CNC=O)c2sc3ccc(OC)cc3c(=O)c12,AC50,Adra2b (gene 24174),9 µM (active)
same,outcome,[1],inactive
same,AC50,[6],29.3 µM (active)
Cc1oc(-c2ccccc2)nc1CCOc1ccc(C[C@H](Nc2ccccc2C(=O)c2ccccc2)C(=O)O)cc1,outcome,[9],inactive
same,outcome,[5],inactive
CN1CCC[C@H]1c1cccnc1,AC50,[2],25 µM (active)
CC(C)CCCCCCOC(=O)CCCCC(=O)OCCCCCCC(C)C,outcome,[4],inactive
same,outcome,[3],inactive
CC(C)(C)c1ccc(O)c(C(C)(C)C)c1,AC50,[8],10.7 µM (active)
NC(=O)N(O)[C@@H]1C=C[C@H](Oc2cccc(Oc3ccc(F)cc3)c2)C1,outcome,Adra2b (gene 24174),inactive
same,outcome,[3],inactive
same,outcome,[8],inactive
O=c1c(-c2ccc(O)cc2)coc2cc(O)ccc12,outcome,[3],inactive
same,outcome,[6],inactive
CCC(C)(C)C1CCC(O)CC1 (stereo not given),outcome,[6],inactive
OC1CCCCC1,outcome,[4],inactive
CCC(=C(c1ccc(O)cc1)c1ccc(OCCN(C)C)cc1)c1ccccc1,outcome,[3],inactive
NC(=O)N1C(=O)C(C(=O)c2cc(Cl)cs2)c2cc(F)c(Cl)cc21 (stereo not given),outcome,[9],inactive
O=C(OCCOCCOC(=O)c1ccccc1)c1ccccc1,outcome,[3],inactive
Cc1cc(CCN2CCN(c3nsc4ccccc34)CC2)cc2c1NC(=O)CC2(C)C,outcome,[9],inactive
CCCOc1sc(C(=O)N2CCC(c3cc(CN)ccc3F)CC2)c(C)c1Br,AC50,Adra2b (gene 24174),6.34 µM (active)
same,AC50,[3],23.2 µM (active)
